Shown are actives, neighbours in structure and some others; about 27% of the full set was active somewhere.
CYP2C19 inh: human CYP2C19 inhibition | P33261 | CYP2C19 Supersomes, luciferin-H EGE luminescence, 30 min | inhibition, % at 5 µM | hit rate 21% among 96,000;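 active = CYP2C19 inhibition above a set limit at 5 µM in the primary screen, cut at about 50% in these data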;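 note: plate controls were negative control wells for no effect and 2.5 mM tranylcypromine positive control for full effect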
Target sequence (P33261 whole entry, looked up): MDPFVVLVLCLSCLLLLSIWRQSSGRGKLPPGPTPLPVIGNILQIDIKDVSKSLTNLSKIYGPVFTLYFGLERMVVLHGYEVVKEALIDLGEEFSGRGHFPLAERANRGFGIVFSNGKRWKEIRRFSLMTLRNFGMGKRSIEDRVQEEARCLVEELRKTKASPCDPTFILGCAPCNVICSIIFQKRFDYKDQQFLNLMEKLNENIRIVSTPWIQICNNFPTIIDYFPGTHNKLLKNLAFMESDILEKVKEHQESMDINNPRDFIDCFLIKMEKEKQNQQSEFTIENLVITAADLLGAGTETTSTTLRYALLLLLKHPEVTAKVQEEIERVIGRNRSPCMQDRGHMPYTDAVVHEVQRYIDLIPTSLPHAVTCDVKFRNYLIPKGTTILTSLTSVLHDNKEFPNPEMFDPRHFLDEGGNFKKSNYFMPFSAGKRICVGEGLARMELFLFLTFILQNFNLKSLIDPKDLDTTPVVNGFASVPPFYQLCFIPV
EphB4 ephrin blk: blocks human EphB4 binding to ephrin-B2; inhibition, % at 7 µM; hit rate 0.15% among 97,000; P54760; EphB4 LBD / TNYL-RAW-Alexa532 peptide, fluorescence polarization; AID 720;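 active = inhibition above the screen-wide mean inhibition plus 3 SD, cut at about 15% in these data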;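 note: 0% = DMSO wells and 100% = excess unlabeled TNYL-RAW peptide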
CYP2C19 act: cytochrome P450 2C19 (human) activation. recombinant CYP2C19, luciferin-H EGE luminescence; active compounds read high; 0 = fully inhibited enzyme, 1 = untreated enzyme. activation factor at 5 µM. 96,000 tested, under 10 active;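 active = activation factor of at least 2 at 5 µM in the primary screen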;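 note: 0 = wells with 2.5 mM tranylcypromine and 1 = vehicle-only wells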
CYP2C9 activ: activators of human CYP2C9; recombinant CYP2C9, luciferin-H conversion, luminescence; active compounds read high; factor 1 = untreated enzyme, 0 = blocked; P11712; activation factor at 5 µM; hit rate 1.4% among 96,000;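 active = activation factor of 2 or more for CYP2C9 at a 5 µM dose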;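 note: 0 = sulfaphenazole-blocked wells and 1 = vehicle-only wells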
CYP2C9 inh: blocks human cytochrome P450 2C9; hit rate 20% among 96,000; inhibition, % at 5 µM; P11712; CYP2C9 Supersomes, luciferin-H conversion, luminescence;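 active = blocking of liver enzyme CYP2C9 beyond about 50% at 5 µM, limit read from the data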
* hit, by the source's call; . = no result shown.

SMILES	CYP2C19 inh	EphB4 ephrin blk	CYP2C19 act	CYP2C9 activ	CYP2C9 inh
Cc1ccccc1-c1nc2sc3c(c2c(=O)n1N)CCCC3	24	-2	0.8	0.9	6
COc1ccc(Oc2c(Cl)cnn(-c3ccc(F)cc3)c2=O)cc1	28	7	0.7	1	1
COc1ccc(N2CCN(S(=O)(=O)c3ccc(OC)cc3)CC2)cc1	.	0	.	.	.
CC(=O)c1c(C)[nH]c(C(=O)CSc2nc3ccc(C)cc3[nH]2)c1C	90*	5	0.1	0.1	94*
Cc1ccc(S(=O)(=O)N2CCCN(S(=O)(=O)c3ccc(C)cc3)CC2)cc1	8	-5	0.9	1.7	-66
Cc1sc(NC(=O)c2ccco2)c(CN2CCN(c3ccccc3)CC2)c1C	72*	0	0.3	0.2	80*
CO/N=C(\Cn1ncc(NC2CCCCC2)c(Br)c1=O)c1ccc(Cl)cc1	7	-2	0.9	0.5	54*
Cc1cc(C)n(S(=O)(=O)c2cc(Cl)ccc2Cl)n1	59*	0	0.4	1.7	-66
Cc1oc(C(C)(C)C)cc1C(=O)Nc1cccc(C(=O)O)c1	-5	-6	1.1	0.4	60*
COc1ccc(-c2c3c(nc4sc5c(Cl)nc(C)nc5c24)CCC3)cc1	-6	-3	1.1	0.4	58*
CCN1CCCC1CNC(=O)CSc1cc(=O)n(C)c2cc(Cl)ccc12 (configuration not stated)	-20	-6	1.2	1.1	-8
CC(=O)Nc1cnn(Cc2ccc(Br)cc2)c1	66*	0	0.3	0.8	23
c1ccc2c(c1)oc1c(Nc3ccc4c(c3)OCO4)ncnc12	54*	-10	0.5	0.6	45
COc1ccc(CN(C(=O)c2cc3ccccc3oc2=O)C2CCCCC2)cc1OC	.	4	.	.	.
CCCCOc1nc2ccccc2nc1C(C#N)S(=O)(=O)c1ccccc1 (configuration not stated)	78*	6	0.2	0.2	77*
CC(C)(C)S(=O)(=O)c1nc2ccccc2s1	10	4	0.9	1.5	-46
O=c1[nH]c(CSc2nnc(-c3cccnc3)n2C2CCCCC2)nc2ccccc12	62*	2	0.4	0.9	7
COc1ccc(OC)c(-c2cc(C(=O)Nc3c(C)nn(Cc4ccccc4Cl)c3C)no2)c1	23	-3	0.8	1.2	-23
COc1cc(N)ccc1Cc1ccc(N)cc1OC	78*	2	0.2	1.4	-41
CCCn1c(SCC(=O)OCc2ccccc2)nc2c1c(=O)n(C)c(=O)n2C	-1	8	1	0.7	26
COc1ccc(CCNC(=O)CSc2nc3ccccc3o2)cc1OC	80*	9	0.2	0.1	88*
Cc1c(NS(=O)(=O)c2cccs2)c(=O)n(-c2ccccc2)n1C	55*	7	0.4	0.7	29
CC1CCN(c2cc(N3CCOCC3)c([N+](=O)[O-])cc2F)CC1	8	2	0.9	0.7	33
COC(=O)c1ccc(CSc2nc3sc4c(c3c(=O)n2C)CCCC4)o1	84*	.	0.2	0.1	94*
c1ccc(Oc2cc(-c3ccccc3)ncn2)cc1	66*	-3	0.3	0.9	13
SMILES	CYP2C19 inh	EphB4 ephrin blk	CYP2C19 act	CYP2C9 activ	CYP2C9 inh
COc1ccc(NC(=O)CN2CCN(C(=O)c3ccco3)CC2)c(OC)c1	9	1	0.9	0.9	13
CC(C)c1nnc(NC(=O)CCC(=O)NC2CCCCCCC2)s1	5	3	0.9	0.7	26
CCN(CC)S(=O)(=O)c1ccc2c(c1)nc(SC(C)C(N)=O)n2-c1ccc(OC)cc1 (configuration not stated)	62*	-2	0.4	0.1	91*
O=C(CSc1nnc(COc2cccc3ccccc23)o1)N1CCN(C(=O)c2ccco2)CC1	.	-1	.	.	.
COc1ccc(Cn2c(CCC(=O)Nc3ccc(C)cc3)nc3cccnc32)cc1	61*	1	0.4	0.6	38
CCCn1c(NCc2c[nH]c3ccccc23)nc2ccccc21	71*	-3	0.3	0.7	32
CCCN(CCC)Cc1c(C(=O)OCC)nnn1-c1nonc1N	0	-3	1	0.8	19
Oc1ccc(Cl)cc1-c1cc(-c2ccccc2Cl)[nH]n1	.	4	.	.	.
CCS(=O)(=O)c1ccc2c(c1)N(S(C)(=O)=O)CC(C(=O)NC1CC1)O2 (configuration not stated)	8	3	0.9	0.8	21
CCc1ccc(N2CC(C(=O)Nc3ccccc3F)CC2=O)cc1 (configuration not stated)	46	2	0.5	0.2	82*
Cc1ccc2cc(C#N)c(N3CCN(C)CC3)nc2c1	.	-1	.	.	.
CCN(CCCNC(=O)CCCCn1c(=O)[nH]c2ccccc2c1=O)c1ccccc1	62*	8	0.4	0.3	68*
Cc1cccc(N2CCN(C(=O)C(Cc3ccccc3)n3cccc3)CC2)c1C (configuration not stated)	28	-2	0.7	1.1	-14
CCn1c(SCC(=O)Nc2cc(C)on2)nc2c1c(=O)n(C)c(=O)n2C	6	0	0.9	0.9	9
N#Cc1c(-n2cccc2/C=N/O)sc2c1CCCC2	40	1	0.6	2.8*	-176
Cc1cc(-c2ccccc2)nc(Oc2cccc(C(F)(F)F)c2)c1S(C)(=O)=O	-4	5	1	0.9	12
CCCCCCC(=O)Nc1cc2c(C)cc(=O)oc2cc1C	41	2	0.6	2.5*	-155
CC(C)c1ccc(NC(=O)CSc2nc3c(c(=O)[nH]2)CCC3)cc1	14	.	0.9	0.4	60*
CCCCN(CCCC)S(=O)(=O)c1ccc(NC(=O)CN2CCOCC2)cc1	72*	-6	0.3	0.1	91*
COc1ccccc1N1CCN(C(=O)c2ccc(S(=O)(=O)N3CCCCCC3)cc2)CC1	52*	1	0.5	0.3	71*
CCn1c(SCC(=O)Nc2cccc(F)c2)nc2c(c1=O)SC(C)C2 (configuration not stated)	.	-5	.	.	.
Clc1ccsc1-c1csc(-c2cccnc2)n1	62*	9	0.4	0.9	6
COc1ccc(C(=O)O)cc1NS(=O)(=O)c1cccc2nsnc12	-10	.	1.1	1.1	-7
Brc1ccccc1OCCCCCN1CCCC1	10	2	0.9	1	-1
Cc1ccc(C)c(S(=O)(=O)N2CCN(CC(=O)Nc3ccc4c(c3)OCCO4)CC2)c1	85*	-4	0.2	1	-1
CCCCOC(=O)Nc1nc2ccccc2s1	19	-6	0.8	0.8	16
